Bioassay records (PubChem)
A selection: hits, their analogues and other compounds. The true share with any hit is near 2.4%.
Pol eta inh = inhibitors of human DNA polymerase eta; Potency, µM (titrated, usually from 114 µM), hits mostly inhibitors; recombinant Pol eta, fluorescent DNA replication assay; AID 588591; 1.2% of 390,000 active; Q9Y253
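Fluorescent replication assay: 50 nM final substrate added after a 15 min room-temperature compound preincubation with 10 nM enzyme. Signal taken at 0 min and again at 10 min.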
TDP1 block = blocks human tyrosyl-DNA phosphodiesterase 1; 0.28% of 350,000 active; recombinant TDP1, AlphaScreen DNA substrate cleavage; Potency, µM (series often up to 130 µM), hits mostly inhibitors; also: nearly all actives have a fitted effect of over 40% in size
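Signal: AlphaScreen proximity between streptavidin donor and anti-FITC acceptor beads on intact substrate. Reaction: Tdp1 1 nM, substrate 15 nM final, 5 min RT after 15 min compound preincubation.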
POLI inh = DNA polymerase iota (human) inhibition; Pol iota fluorescent replication assay, 10 min; 1% of 390,000 active; Potency, µM (top dose mostly 115 µM), most hits filed as inhibitors; AID 588590
Target sequence (Q9UNA4 whole entry, looked up): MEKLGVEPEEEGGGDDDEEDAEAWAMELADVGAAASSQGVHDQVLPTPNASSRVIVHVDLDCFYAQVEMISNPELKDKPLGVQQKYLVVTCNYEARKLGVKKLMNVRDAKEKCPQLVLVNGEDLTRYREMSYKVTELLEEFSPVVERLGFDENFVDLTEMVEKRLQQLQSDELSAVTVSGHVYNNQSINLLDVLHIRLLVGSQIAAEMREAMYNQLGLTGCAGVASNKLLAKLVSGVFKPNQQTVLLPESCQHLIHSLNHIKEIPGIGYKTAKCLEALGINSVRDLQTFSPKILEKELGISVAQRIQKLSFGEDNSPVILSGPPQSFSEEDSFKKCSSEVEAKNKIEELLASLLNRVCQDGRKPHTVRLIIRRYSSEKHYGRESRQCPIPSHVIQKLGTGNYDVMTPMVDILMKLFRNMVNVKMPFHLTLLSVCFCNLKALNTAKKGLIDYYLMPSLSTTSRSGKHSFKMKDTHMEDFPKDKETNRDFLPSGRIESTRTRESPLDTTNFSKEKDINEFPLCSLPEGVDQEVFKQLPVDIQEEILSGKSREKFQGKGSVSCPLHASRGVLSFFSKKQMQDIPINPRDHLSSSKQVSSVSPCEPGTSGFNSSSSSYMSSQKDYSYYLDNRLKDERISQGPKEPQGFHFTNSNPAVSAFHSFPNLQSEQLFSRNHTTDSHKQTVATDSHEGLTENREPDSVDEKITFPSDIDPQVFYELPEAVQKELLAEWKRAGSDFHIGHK
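Fluorescent replication assay read twice, at 0 min and 10 min after adding 50 nM (final) substrate. Enzyme (10 nM) and compounds were first incubated 15 min at room temperature; enzyme-free buffer wells were negative controls.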
POLK inh = blocks human DNA polymerase kappa activity. Q9UBT6. purified Pol kappa, fluorescent DNA synthesis assay, 10 min. Potency, µM (titrated, usually from 107 µM), most hits filed as inhibitors. 0.53% of 400,000 active. AID 588579
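10 nM Pol kappa was preincubated with compounds for 15 min at room temperature. Reaction started with 50 nM (final) substrate. Fluorescence read kinetically at 0 and 10 min.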
POLB inh = inhibitors of human DNA polymerase beta. Pol beta primer extension/strand displacement, fluorescence kinetic. P06746. Potency, µM (doses to about 114 µM), hits mostly inhibitors. 1.3% of 340,000 active
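Human Pol beta at 10 nM; strand-displacement substrate 50 nM final. Compound exposure 15 min at room temperature before start, reaction 10 min at room temperature.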
Of the large screens only hits and unclear results are named; the others gave an inactive call. Calls follow the shape of the dose curve; as a rule, active = well fitted curve in the direction sought with a large enough effect; inconclusive = small, poorly fitted or top-dose-only effect, or another doubt; inactive = no such curve, though single readings can be large; an effect the other way counts as inactive or inconclusive.

CSc1cccc(NC(=O)Cn2nnc(C(=O)NCCc3ccccc3)c2N)c1	POLI inh 79.4µM, POLB inh 25.1µM
CCOc1ccc2nc3cc(N)ccc3c(N)c2c1	POLK inh 22µM (no result: Pol eta inh, POLI inh, POLB inh)
Cc1c([N+](=O)[O-])cc(C(=O)Oc2ccc(Br)cc2C(=S)N2CCCCC2)cc1[N+](=O)[O-]	Pol eta inh inconclusive, POLI inh 89µM
Cc1ccc(-n2ccc(=O)c(C(=O)Nc3ccc(S(=O)(=O)Nc4nccc(C)n4)cc3)n2)cc1	Pol eta inh 40µM, TDP1 block inconclusive, POLI inh inconclusive
Cc1ccc(NC(=O)NC(=O)N(C(C)C)S(=O)(=O)c2ccc(C)cc2)cc1	POLB inh 89µM
COCCNC(=O)CSc1nc(-c2ccc(F)cc2)[nH]c1-c1ccc(Cl)cc1	POLI inh inconclusive
COc1ccc(-c2cc(-c3ccco3)[nH]c(=O)c2C#N)cc1	Pol eta inh inconclusive, POLB inh inconclusive (no result: TDP1 block)
COc1ccc(-c2csc(Nc3ccc(S(=O)(=O)Nc4cc(OC)nc(OC)n4)cc3)n2)cc1	Pol eta inh 89.1µM
CCN(CC)c1ccc(/C=C/c2ccccn2)cc1	POLI inh inconclusive (no result: Pol eta inh, TDP1 block, POLB inh)
Cc1c(Cn2cnc3c(cnn3C(C)(C)C)c2=O)cccc1C(F)(F)F	none (no result: Pol eta inh, TDP1 block, POLB inh)
O=C(Nc1ccc(S(=O)(=O)Nc2nccs2)cc1)C1=NN(c2ccccc2)C(=O)CC1	Pol eta inh 50µM, POLI inh inconclusive, POLB inh inconclusive
O=C(O)CC/C(=C\c1ccccc1[N+](=O)[O-])c1nc2ccccc2s1	none
COc1cc(C)ccc1OCCOc1cc(C)ccc1Cl	POLB inh 12.6µM
COc1ccc2c(c1)NC(c1cccnc1)=NC(c1ccc(F)cc1)=N2	none (no result: Pol eta inh)
COc1ccc(C(=O)CC(c2ccccc2)C2C(=O)CCCC2=O)cc1 (centres undefined)	Pol eta inh 79µM, POLI inh inconclusive
O=C1NC(=S)S/C1=C\c1ccc(SCc2ccco2)o1	Pol eta inh 1.58µM, POLI inh inconclusive, POLK inh 1.78µM, POLB inh 2.24µM (no result: TDP1 block)
COc1ccccc1C(=O)Nc1sc(C(=O)N2CCCC2)c(C)c1C#N	none
Cc1ccc(S(=O)(=O)/N=C2/NC(=O)/C(=C/c3cccnc3)S2)cc1	Pol eta inh inconclusive, POLI inh inconclusive, POLB inh inconclusive
CC(=O)c1cccc(NC(=O)c2ccc3nc(C(C)C)oc3c2)c1	none
O=C1/C(=C/c2ccncc2)CCc2ccccc21	Pol eta inh 79µM
COc1cc(C(C)=O)ccc1OCc1cn(CC(=O)c2ccc(O)cc2)nn1	POLI inh 4.5µM (no result: TDP1 block, POLB inh)
CC(Sc1ccsc1[N+](=O)[O-])C(=O)NCc1ccco1 (centres undefined)	Pol eta inh 40µM, POLI inh inconclusive, POLK inh inconclusive, POLB inh 22µM
COc1cc(NC(=O)c2ccc([N+](=O)[O-])o2)ccc1NC(=O)c1ccco1	POLB inh 0.355µM
Cc1cc(C(=O)N2CCN(C(c3ccccc3)c3ccccc3)CC2)no1	none
O=C(NN=Cc1ccc(O)cc1)C(=O)NN=Cc1ccc(O)cc1	none (no result: TDP1 block, POLB inh)
Cc1ccc(NC(=O)c2oc3ccc(S(=O)(=O)N4CCC5(CC4)OCCO5)cc3c2C)c(C)c1	none
Cc1ccc(C)n1-c1ccc(C(=O)NCC2CCCO2)cc1 (centres undefined)	Pol eta inh inconclusive, POLI inh inconclusive, POLB inh 40µM
Cc1ccc(OCCSc2nc3ccccc3n2CC(=O)N2CCOCC2)c(C)c1	none
Cc1cc(C)c(S(=O)(=O)/N=C2/C=C(SCC(=O)O)C(=O)c3ccccc32)cc1C	Pol eta inh 20µM, POLI inh 6.3µM, POLB inh inconclusive
Cc1ccc(-c2nnn(CC(=O)NCC3CC3)n2)o1	none
O=C(Nc1ccc(NC(=S)NC(=O)c2cccs2)cc1)c1ccco1	Pol eta inh 79.4µM, POLI inh 35.5µM, POLK inh inconclusive, POLB inh inconclusive
Cc1ccc(-n2ccc(=O)c(C(=O)Nc3ccc(S(=O)(=O)Nc4nccs4)cc3)n2)cc1	Pol eta inh 79µM, POLB inh inconclusive
CC1Sc2ccc(S(=O)(=O)N3CCC(C(=O)Nc4cccc(Cl)c4)CC3)cc2NC1=O (centres undefined)	none
Cc1cc(NC(=O)/C(C#N)=C/c2ccc(-c3cccc(C(F)(F)F)c3)o2)n(-c2ccccc2)n1	none
Cc1ccc(C(=O)N/N=C/c2ccc([N+](=O)[O-])s2)cc1	TDP1 block inconclusive, POLI inh inconclusive, POLB inh 28µM
O=C(/C=C/c1ccc(Br)o1)NCc1ccccc1	POLI inh inconclusive, POLK inh inconclusive, POLB inh 0.71µM
